The values that follow come from ChEMBL document CHEMBL3988442, “University of Dundee, Small-Polar-MMV Screening Library” (2021).

SMILES strings stand for the structures.

The assay concerns the target AMP-activated protein kinase, AMPK (Homo sapiens) (UniProt P54646+O43741+P54619+Q9UGJ0+Q9Y478+Q13131+Q9UGI9). The assay is described as follows: AMP-dependent Kinase enzyme assay. An in vitro enzyme assay that detects ADP turnover that is directly proportional to AMPK activity. This uses naive AMPK that is activated during the assay with MK-8722. In kind it is functional. Particulars: 30 µM. The arrangement: scale not given: direction of the effect not stated beside the values.
Regarding `CC1CCC(O)(CSc2nnnn2C2CC2)CC1` (stereo unspecified), the Percent Effect was 6.07%.
In the case of `COc1cccc2c1OCC(Cc1cc(C(=O)N3CCCC3)ccn1)C2` (stereo unspecified) it was 5.36%.
The result for `O=C(c1nnn(-c2ccc(F)cc2)n1)N(CCO)Cc1ccccc1` reads 3.9%.
For the compound `COc1ccccc1CNC(=O)C(C)N1CC(n2cc(C)cn2)C1` (stereo unspecified), the Percent Effect is 3.01%.
In the case of `COCCCC1CCCCN1Cc1cn2cc(C)ccc2n1` (stereo unspecified) it was 7.53%; in that of `CS(=O)(=O)CCCNc1cccc(COC2CCCCC2)c1`, -2.55%; in that of `COCC(=O)N1CCC(c2c(C(=O)N(C)C)sc3ncccc23)C1` (stereo unspecified), 1.82%.
In the case of `COC(=O)CC1CCCCN1CC(=O)Nc1cc(F)ccc1F` (stereo unspecified) it was 7.24%; in that of `Cc1noc(C)c1C(=O)N1CCC(n2cccn2)CC1`, -9.16%.
In the case of `CCn1cnnc1CNS(=O)(=O)N1CCCC1c1ccc(C)o1` (stereo unspecified) it was 0.967%; in that of `CC(C)Cc1cc(CNC(=O)c2cccc3c2NCCC3)no1`, 1.24%; in that of `CN([C@@H]1CC[C@@H](N2CCCC2)[C@@H]1O)S(=O)(=O)c1ccccc1`, -6.19%.
Regarding `O=C(Cn1ccc2ncccc2c1=O)N1CCCCC1`, the Percent Effect was -2.48%.
In the case of `O=C(CNc1ccc(OC2CCOC2)cc1)NCc1cccs1` (stereo unspecified) it was 9.41%; in that of `CN(Cc1ccc(OCC(=O)N2CCOCC2)cc1)S(C)(=O)=O`, -30.8%; in that of `Cc1csc(CCNC(=O)N2CCC(C(N)=O)CC2)n1`, -10.8%.
In the case of `Cc1nc(CN2CCCC2Cn2cccn2)nc2ccccc12` (stereo unspecified) it was -8.75%; in that of `CC(C)(CNc1cccc(Cl)c1)NC(=O)C1CCCN(CC(N)=O)C1` (stereo unspecified), 40.1%; in that of `Cc1noc(OCC(=O)N2CCCCC2C)n1` (stereo unspecified), -1.69%.
The result for `CC(C)(CNC(=O)c1ccco1)NC(=O)OC(C)(C)C` reads -6.6%; that for `COC1CCCOC12CCN(C(=O)NCc1ccco1)CC2` (stereo unspecified), 13%.
